According to PubChem BioAssay (NCI):
About 79,000 compounds went through this panel and 15% of them were active in at least one assay; those are over-represented in the sample as a whole. Active and inactive are the calls of the source. Cut-off read from the data, not from the text of the source: active = growth inhibition above about 70%; inactive = the rest.

Experiment: NCI Yeast Anticancer Drug Screen. Data for the bub3 strain (AID 167)
Details: S. cerevisiae bub3 mutant strain, at 50.0 µM, stronger effect = higher value
Description: Growth inhibition of yeast strains with defined genetic alterations is measured as a screen for potential anti-cancer activity. Selected strains with alterations in DNA damage repair or cell cycle control were exposed to compounds and growth inhibition was measured relative to vehicle treated controls. The strain used in this assay is bub3
With Nc1nc(N)c2nc3c(nc2n1)CCCC3 the growth inhibition was -13.1% (inactive).
With S=C1SCCCN1c1ccccc1 the growth inhibition was -9.6% (inactive).
For O=C(N/N=C\c1ccc2c(c1)CCC2)c1cccc2ccccc12, the growth inhibition was 10.2% (inactive).
In the case of Cc1cc2c(=O)cc(-c3ccccc3)oc2c(C(=O)O)c1C, the growth inhibition is reported as -4.65% (inactive).
In the case of O=C(CN1C(=O)c2ccccc2C1=O)Oc1ccccc1, the growth inhibition is reported as 16.4% (inactive).
For CC(CN(C)C)C(=O)C(=Cc1ccccc1)C(=O)C(C)CN(C)C (stereo not given), the growth inhibition was -2.5% (inactive).
For CC1CCC(C(C)(C)O)CC1O (stereo not given), the growth inhibition was -16.8% (inactive).
With CC(=O)c1ccc2ccc3ccccc3c2c1 the growth inhibition was 1.15% (inactive).
For COC/C=C(\C)CC/C=C(\C)CCC=C(C)C, the growth inhibition was -27.3% (inactive).
With COc1ccc(C(C)c2cc3c(cc2OCC(=O)O)OCO3)cc1OC (stereo not given) the growth inhibition was -0.2% (inactive).
For Cn1c2c(c(=O)n(C)c1=O)CCC(=O)N2, the growth inhibition was -2.4% (inactive).
In the case of O=C1N2Cc3c4ccc5c3CN3C(=O)N6Cc7c(ccc(c7CN1C6(c1ccccc1)C23c1ccccc1)OCCOCCNCCOCCO4)OCCOCCNCCOCCO5 (stereo not given), the growth inhibition is reported as -16.2% (inactive).
For O=c1nc(Oc2ccccc2)nc2ncccn12, the growth inhibition was 50.6% (inactive).
In the case of Nc1ccc[nH]c1=O, the growth inhibition is reported as 20.7% (inactive).
In the case of O=C(Nc1nc(C23CC4CC(CC(C4)C2)C3)cs1)c1c(O)c2ccccc2[nH]c1=O, the growth inhibition is reported as -6.45% (inactive).
With CSc1nc(=O)n(CCC#N)nc1SC the growth inhibition was 4.25% (inactive).
For CCOC(=O)C1(N)CC1, the growth inhibition was -11.4% (inactive).
With O=C(O)CN1C(=O)c2ccccc2C1=O the growth inhibition was -27.6% (inactive).
With OC(CNC1CC2CCC1C2)COc1cccc2ccccc12 (stereo not given) the growth inhibition was 51% (inactive).
With O=C(CC(=O)C(=O)CC(=O)OCc1ccccc1)OCc1ccccc1 the growth inhibition was -21.3% (inactive).
With CC(C)CC(N)C(=O)NC(Cc1cc2ccccc2[nH]1)C(=O)O (stereo not given) the growth inhibition was 5.2% (inactive).
In the case of Cc1c(C)c2ccc(OC(C)C(=O)O)cc2oc1=O (stereo not given), the growth inhibition is reported as 10.1% (inactive).
In the case of CC/C(=N/O)C(C)C(=O)CCC(=O)Nc1ccc(Cl)cc1 (stereo not given), the growth inhibition is reported as 8.15% (inactive).
In the case of [O-][n+]1cc[n+]([O-])c2cc(O)ccc21, the growth inhibition is reported as 1.1% (inactive).
With CC1(c2ccc[n+](Cc3ccccc3)c2)OCCO1 the growth inhibition was -39.6% (inactive).
For Cc1cc(=O)oc2c(CNC(CC(C)C)C(=O)O)c(O)ccc12 (stereo not given), the growth inhibition was -24.8% (inactive).
With CCC(C)(NC(N)=O)c1ccccc1 (stereo not given) the growth inhibition was -12.9% (inactive).
In the case of NC(=O)CC(N)C(N)=O (stereo not given), the growth inhibition is reported as -18.3% (inactive).
For COc1ccccc1-n1c(O)c(N=Nc2ccccc2)c(=O)n(-c2ccc(C)cc2)c1=S, the growth inhibition was -2.2% (inactive).
With Cc1ccc(CC(=O)N(C)C)c([N+](=O)[O-])c1 the growth inhibition was -8.45% (inactive).
With O=C(O)C(Br)C(O)c1ccccc1 (stereo not given) the growth inhibition was 4.25% (inactive).
In the case of CC(=O)Nc1cccc(Cl)c1, the growth inhibition is reported as -1.45% (inactive).
In the case of NC1(C(=O)O)CCCc2ccccc21 (stereo not given), the growth inhibition is reported as -12.6% (inactive).
With Nc1ccccc1SC1CCCCC1O (stereo not given) the growth inhibition was 3.75% (inactive).
In the case of COC(=O)[C@@]1(NC(=O)C(CC(=O)OC(C)(C)C)NC(=O)OC(C)(C)C)C[C@H]1C (stereo not given in full), the growth inhibition is reported as -3.25% (inactive).
In the case of [O-][n+]1c(/C=C/c2cccc3ccccc23)cccc1/C=C/c1cccc2ccccc12, the growth inhibition is reported as 29.4% (inactive).
With CC1(C)OCC2OC=CC(=O)C2O1 (stereo not given) the growth inhibition was -14.1% (inactive).
With CCCCOC(=O)/C(CC(=O)C=C(C)C)=N\NS(=O)(=O)c1ccc(C)cc1 the growth inhibition was -8.5% (inactive).
For CC(=O)OCC(OC(C)=O)C(OC(C)=O)C(OC(C)=O)C(OC(C)=O)C(C=O)OC(C)=O (stereo not given), the growth inhibition was -1.25% (inactive).
In the case of CC(C)CNc1ncnc2[nH]ncc12, the growth inhibition is reported as 1.2% (inactive).
